What all share (test): DAPPL (digital affinity profiling via proximity ligation, sequencing); 10 mM Tris-HCl pH 7.5, 50 mM NaCl, 1 mM DTT, 4% glycerol, room temperature, 30 min; GST-TFs on glutathione beads, 16-mer random dsDNA library, 0.1% formaldehyde crosslink after washing; high values mean tight binding
One experiment addresses HSF1 (Homo sapiens, UniProt Q00613 1-529). The note with it: protein: recombinant; tags: N-terminal GST; chain copies: 3; dsDNA, one strand shown. An outline of the steps:
(§1)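 A tag-only sample was pooled with DNA-barcoded human transcription factors that had been expressed in yeast as GST fusions and captured on glutathione beads. The pools were incubated for 30 min at room temperature with 200 nmole of a random double-stranded 16-mer DNA library in Tris/NaCl/DTT/glycerol buffer, then washed, crosslinked with 0.1% formaldehyde, proximity-ligated (BsaI/T4 ligase, 1 h, 37 °C), PCR-amplified and sequenced on an Illumina NextSeq500. Binding signal is each hexamer's read frequency for a factor divided by its frequency for the tag-only sample.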

For another experiment, the target named is T1, SPIC (Homo sapiens, UniProt Q8N5J4 1-248).
T1 sequence: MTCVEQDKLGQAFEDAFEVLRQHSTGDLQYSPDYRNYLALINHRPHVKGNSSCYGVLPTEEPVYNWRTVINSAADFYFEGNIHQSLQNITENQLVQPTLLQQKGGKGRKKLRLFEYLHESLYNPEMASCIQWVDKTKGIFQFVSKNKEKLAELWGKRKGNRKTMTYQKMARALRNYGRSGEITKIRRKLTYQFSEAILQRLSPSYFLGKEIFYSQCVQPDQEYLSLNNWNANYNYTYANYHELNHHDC
To be noted: protein: recombinant; tags: N-terminal GST; dsDNA, one strand shown. An outline of the steps: as §1

The target of a further experiment is T2, ELK4 (Homo sapiens, UniProt P28324-2 1-405).
T2 sequence: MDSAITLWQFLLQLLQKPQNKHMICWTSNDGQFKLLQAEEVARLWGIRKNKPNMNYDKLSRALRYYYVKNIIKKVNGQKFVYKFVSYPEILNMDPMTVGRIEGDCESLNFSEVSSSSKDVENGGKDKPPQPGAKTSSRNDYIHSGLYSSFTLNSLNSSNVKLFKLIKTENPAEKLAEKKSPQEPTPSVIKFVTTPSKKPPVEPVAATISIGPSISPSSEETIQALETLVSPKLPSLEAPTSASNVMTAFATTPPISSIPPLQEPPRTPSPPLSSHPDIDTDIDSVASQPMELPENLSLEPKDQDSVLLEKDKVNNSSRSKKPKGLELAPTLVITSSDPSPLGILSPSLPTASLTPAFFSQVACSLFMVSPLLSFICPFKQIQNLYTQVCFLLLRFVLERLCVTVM
The note with it: protein: recombinant; tags: N-terminal GST; dsDNA, one strand shown. An outline of the steps:
as §1

The next experiment deals with T3, ELF3 (Homo sapiens, UniProt P78545 1-371).
T3 sequence: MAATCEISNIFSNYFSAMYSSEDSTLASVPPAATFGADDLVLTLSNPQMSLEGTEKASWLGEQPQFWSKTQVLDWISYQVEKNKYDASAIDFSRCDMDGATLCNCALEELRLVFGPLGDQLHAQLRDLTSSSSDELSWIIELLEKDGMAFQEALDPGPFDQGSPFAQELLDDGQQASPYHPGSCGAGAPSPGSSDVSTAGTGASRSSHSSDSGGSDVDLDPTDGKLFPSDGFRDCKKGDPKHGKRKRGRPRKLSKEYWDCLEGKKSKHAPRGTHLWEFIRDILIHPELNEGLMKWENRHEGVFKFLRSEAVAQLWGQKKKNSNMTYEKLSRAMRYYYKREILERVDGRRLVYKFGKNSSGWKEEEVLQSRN
The note with it: protein: recombinant; tags: N-terminal GST; dsDNA, one strand shown. A digest of the protocol:
as §1

The target in a further experiment is CRX (Homo sapiens, UniProt O43186 1-299). To be noted: protein: recombinant; tags: N-terminal GST; dsDNA, one strand shown. An outline of the steps: as §1
A further experiment concerns the target T4, ERF (Homo sapiens, UniProt P50548 1-548).
T4 sequence: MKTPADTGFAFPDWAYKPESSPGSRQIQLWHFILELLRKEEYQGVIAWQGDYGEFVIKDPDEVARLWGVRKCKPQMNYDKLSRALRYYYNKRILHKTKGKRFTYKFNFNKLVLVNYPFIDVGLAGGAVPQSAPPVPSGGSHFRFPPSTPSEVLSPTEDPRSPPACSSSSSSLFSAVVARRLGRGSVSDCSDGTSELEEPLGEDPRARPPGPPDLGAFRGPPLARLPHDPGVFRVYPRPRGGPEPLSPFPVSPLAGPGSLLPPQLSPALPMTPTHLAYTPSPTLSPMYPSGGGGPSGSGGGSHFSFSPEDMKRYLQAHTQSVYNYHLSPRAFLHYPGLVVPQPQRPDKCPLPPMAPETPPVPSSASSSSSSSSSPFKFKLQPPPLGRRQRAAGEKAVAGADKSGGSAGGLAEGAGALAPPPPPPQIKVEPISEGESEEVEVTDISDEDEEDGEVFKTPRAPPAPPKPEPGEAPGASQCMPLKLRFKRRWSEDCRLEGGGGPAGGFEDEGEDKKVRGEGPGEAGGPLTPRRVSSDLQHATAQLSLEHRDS
To be noted: protein: recombinant; tags: N-terminal GST; dsDNA, one strand shown. A digest of the protocol:
as §1

The target in another experiment is T5, ETV3L (Homo sapiens, UniProt Q6ZN32 1-361).
T5 sequence: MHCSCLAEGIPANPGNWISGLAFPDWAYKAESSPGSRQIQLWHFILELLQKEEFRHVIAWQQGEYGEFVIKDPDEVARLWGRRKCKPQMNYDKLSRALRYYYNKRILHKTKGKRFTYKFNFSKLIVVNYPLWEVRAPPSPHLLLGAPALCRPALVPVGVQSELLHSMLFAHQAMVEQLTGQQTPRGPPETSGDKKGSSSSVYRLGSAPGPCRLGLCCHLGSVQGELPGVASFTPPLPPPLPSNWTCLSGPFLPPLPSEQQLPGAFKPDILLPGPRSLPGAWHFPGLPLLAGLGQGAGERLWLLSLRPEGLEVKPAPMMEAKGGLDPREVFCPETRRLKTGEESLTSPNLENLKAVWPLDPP
The note with it: protein: recombinant; tags: N-terminal GST; dsDNA, one strand shown. An outline of the steps:
as §1

For another experiment, the target named is T6, ETS2 (Homo sapiens, UniProt P15036 1-469).
T6 sequence: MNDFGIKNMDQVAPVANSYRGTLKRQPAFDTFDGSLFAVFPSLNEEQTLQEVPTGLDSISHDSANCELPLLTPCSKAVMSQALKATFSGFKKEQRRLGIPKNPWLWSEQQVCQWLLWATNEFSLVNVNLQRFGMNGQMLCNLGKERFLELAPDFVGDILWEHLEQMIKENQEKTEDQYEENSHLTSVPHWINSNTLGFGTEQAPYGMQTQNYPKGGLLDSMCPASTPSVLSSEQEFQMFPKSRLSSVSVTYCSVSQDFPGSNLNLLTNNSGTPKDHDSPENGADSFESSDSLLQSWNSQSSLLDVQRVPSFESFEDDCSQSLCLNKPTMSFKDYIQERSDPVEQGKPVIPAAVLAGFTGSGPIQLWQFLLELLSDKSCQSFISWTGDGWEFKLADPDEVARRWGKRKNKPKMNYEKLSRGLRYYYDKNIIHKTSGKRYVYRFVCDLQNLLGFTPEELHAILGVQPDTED
To be noted: protein: recombinant; tags: N-terminal GST; dsDNA, one strand shown. A digest of the protocol:
as §1

The next experiment addresses T7, SPDEF (Homo sapiens, UniProt O95238 1-335).
T7 sequence: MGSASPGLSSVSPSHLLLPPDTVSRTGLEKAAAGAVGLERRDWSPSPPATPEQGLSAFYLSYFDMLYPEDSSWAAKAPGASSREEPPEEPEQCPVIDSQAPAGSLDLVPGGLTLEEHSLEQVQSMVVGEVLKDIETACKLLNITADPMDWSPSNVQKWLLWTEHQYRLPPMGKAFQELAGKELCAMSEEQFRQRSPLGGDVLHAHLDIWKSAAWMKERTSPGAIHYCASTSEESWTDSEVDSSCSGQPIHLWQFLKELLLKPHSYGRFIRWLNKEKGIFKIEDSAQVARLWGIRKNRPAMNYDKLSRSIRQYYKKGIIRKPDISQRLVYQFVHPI
To be noted: protein: recombinant; tags: N-terminal GST; dsDNA, one strand shown. An outline of the steps:
as §1

In a further experiment the target is SPIB (Homo sapiens, UniProt Q01892 1-262). To be noted: protein: recombinant; tags: N-terminal GST; dsDNA, one strand shown. A digest of the protocol:
as §1

Another experiment has as its target ELF4 (Homo sapiens, UniProt Q99607 1-663). The note with it: protein: recombinant; tags: N-terminal GST; dsDNA, one strand shown. An outline of the steps:
as §1

The target of a further experiment is T8, ETV2 (Homo sapiens, UniProt O00321 1-342).
T8 sequence: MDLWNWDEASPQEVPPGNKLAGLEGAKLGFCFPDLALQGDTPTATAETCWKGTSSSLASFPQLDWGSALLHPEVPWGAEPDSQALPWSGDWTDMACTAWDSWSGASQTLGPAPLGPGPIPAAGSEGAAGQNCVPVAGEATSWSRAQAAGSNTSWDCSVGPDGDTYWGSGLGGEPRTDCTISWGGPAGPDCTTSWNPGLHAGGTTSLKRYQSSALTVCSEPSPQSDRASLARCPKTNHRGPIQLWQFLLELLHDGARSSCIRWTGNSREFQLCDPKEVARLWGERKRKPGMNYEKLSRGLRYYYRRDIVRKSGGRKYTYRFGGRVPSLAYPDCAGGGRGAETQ
To be noted: protein: recombinant; tags: N-terminal GST; dsDNA, one strand shown. A digest of the protocol: as §1

A further experiment has as its target ETV1 (Homo sapiens, UniProt P50549 1-477). To be noted: protein: recombinant; tags: N-terminal GST; dsDNA, one strand shown. A digest of the protocol:
as §1

In the next experiment the target is T9, ETV7 (Homo sapiens, UniProt Q9Y603 1-341).
T9 sequence: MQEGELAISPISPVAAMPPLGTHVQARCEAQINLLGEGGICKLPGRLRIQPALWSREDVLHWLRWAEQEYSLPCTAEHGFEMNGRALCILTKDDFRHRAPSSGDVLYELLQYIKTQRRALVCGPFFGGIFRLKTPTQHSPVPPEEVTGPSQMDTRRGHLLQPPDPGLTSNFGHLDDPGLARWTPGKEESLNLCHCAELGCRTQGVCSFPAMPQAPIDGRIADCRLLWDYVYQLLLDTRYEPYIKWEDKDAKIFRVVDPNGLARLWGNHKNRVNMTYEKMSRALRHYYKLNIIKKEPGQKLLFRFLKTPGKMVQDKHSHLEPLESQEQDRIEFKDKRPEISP
To be noted: protein: recombinant; tags: N-terminal GST; dsDNA, one strand shown. An outline of the steps:
as §1

The next experiment concerns the target T10, ETV3 (Homo sapiens, UniProt P41162-2 1-143).
T10 sequence: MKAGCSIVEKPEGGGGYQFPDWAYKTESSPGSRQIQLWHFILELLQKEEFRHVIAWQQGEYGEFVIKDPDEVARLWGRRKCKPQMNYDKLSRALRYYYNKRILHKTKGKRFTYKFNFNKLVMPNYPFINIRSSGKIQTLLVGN
The note with it: protein: recombinant; tags: N-terminal GST; dsDNA, one strand shown. A digest of the protocol:
as §1

HSF1, sequence (Q00613 whole entry, the tested form may be a part): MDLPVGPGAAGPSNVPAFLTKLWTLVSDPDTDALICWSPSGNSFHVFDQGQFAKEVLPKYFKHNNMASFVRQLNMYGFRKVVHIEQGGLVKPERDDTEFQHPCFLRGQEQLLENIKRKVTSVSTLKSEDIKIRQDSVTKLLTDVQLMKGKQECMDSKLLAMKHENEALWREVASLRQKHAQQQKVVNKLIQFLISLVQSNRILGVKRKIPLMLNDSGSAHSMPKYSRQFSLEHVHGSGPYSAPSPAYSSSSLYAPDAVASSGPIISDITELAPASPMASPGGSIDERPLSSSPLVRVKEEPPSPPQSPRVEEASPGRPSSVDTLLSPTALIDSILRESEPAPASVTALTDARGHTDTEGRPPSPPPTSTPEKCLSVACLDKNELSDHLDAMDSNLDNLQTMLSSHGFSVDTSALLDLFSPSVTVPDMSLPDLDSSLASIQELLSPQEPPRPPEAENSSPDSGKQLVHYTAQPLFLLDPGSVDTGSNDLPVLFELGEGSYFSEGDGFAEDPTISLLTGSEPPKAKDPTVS
CRX, sequence (O43186 whole entry): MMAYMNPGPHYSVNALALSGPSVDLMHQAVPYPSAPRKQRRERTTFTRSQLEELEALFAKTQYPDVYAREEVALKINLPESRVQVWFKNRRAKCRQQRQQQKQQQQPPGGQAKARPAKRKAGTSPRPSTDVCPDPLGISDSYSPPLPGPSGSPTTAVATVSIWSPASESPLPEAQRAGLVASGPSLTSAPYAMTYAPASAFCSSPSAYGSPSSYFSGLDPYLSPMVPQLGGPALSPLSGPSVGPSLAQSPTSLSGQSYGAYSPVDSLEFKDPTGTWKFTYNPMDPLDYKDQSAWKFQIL
SPIB, sequence (Q01892 whole entry): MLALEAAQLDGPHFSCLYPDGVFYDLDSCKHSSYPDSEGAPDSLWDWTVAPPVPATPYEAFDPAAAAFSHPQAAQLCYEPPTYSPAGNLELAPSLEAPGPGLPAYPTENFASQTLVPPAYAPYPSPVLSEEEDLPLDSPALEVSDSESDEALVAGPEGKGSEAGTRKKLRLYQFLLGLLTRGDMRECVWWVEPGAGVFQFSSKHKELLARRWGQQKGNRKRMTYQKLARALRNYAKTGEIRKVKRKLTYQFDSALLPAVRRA
ETV1, sequence (P50549 whole entry): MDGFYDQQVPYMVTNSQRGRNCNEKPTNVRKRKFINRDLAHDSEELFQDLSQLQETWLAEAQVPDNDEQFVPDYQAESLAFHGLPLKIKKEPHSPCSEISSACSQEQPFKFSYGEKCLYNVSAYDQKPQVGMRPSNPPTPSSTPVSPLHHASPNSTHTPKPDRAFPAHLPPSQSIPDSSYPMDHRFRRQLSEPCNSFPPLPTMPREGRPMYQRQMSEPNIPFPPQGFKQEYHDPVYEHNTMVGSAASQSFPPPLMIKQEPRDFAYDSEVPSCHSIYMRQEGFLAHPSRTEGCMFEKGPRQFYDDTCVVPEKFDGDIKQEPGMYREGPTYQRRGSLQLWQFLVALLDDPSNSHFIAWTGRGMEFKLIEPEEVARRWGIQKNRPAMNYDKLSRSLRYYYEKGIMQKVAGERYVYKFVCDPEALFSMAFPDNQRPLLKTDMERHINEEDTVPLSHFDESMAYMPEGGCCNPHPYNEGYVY
ELF4, sequence (Q99607 whole entry): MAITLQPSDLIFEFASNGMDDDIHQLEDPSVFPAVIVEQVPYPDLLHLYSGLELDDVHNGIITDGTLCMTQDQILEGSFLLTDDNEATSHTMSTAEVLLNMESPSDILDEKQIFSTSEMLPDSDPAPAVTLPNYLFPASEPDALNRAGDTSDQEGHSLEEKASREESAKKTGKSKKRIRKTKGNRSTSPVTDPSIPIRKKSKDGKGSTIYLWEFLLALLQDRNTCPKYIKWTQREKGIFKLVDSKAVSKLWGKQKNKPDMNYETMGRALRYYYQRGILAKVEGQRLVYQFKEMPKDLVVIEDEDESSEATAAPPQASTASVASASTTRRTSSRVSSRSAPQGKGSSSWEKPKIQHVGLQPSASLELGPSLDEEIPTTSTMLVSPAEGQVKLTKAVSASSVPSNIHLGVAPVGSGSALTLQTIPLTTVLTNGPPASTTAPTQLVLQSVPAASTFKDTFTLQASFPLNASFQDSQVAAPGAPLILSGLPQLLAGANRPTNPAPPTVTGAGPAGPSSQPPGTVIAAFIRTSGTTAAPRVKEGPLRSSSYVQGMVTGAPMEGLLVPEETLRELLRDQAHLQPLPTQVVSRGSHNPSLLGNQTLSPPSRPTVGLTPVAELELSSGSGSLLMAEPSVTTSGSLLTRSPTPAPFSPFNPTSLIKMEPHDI

As for GTAGAT, the binding signal was 1 fold enrichment (6-mer frequency, TF over GST control) in the experiment with HSF1; 1.16 fold enrichment (6-mer frequency, TF over GST control) in the experiment with SPIC; 1.01 fold enrichment (6-mer frequency, TF over GST control) in the experiment with ELK4; 1.01 fold enrichment (6-mer frequency, TF over GST control) with ELF3; 1.07 fold enrichment (6-mer frequency, TF over GST control) with CRX; 1.06 fold enrichment (6-mer frequency, TF over GST control) in the experiment with ERF. For the same sequence, the binding signal is 1.09 fold enrichment (6-mer frequency, TF over GST control) with ETV3L; 1.02 fold enrichment (6-mer frequency, TF over GST control) with ETS2; 1.04 fold enrichment (6-mer frequency, TF over GST control) with SPDEF.
With GATTCG, the binding signal is 1.04 fold enrichment (6-mer frequency, TF over GST control) in the experiment with SPIB; 1.23 fold enrichment (6-mer frequency, TF over GST control) with HSF1; 1.16 fold enrichment (6-mer frequency, TF over GST control) with SPIC; 1.05 fold enrichment (6-mer frequency, TF over GST control) with ELF4; 1.02 fold enrichment (6-mer frequency, TF over GST control) in the experiment with ETV2; 1.09 fold enrichment (6-mer frequency, TF over GST control) with ELF3. Also, the binding signal with CRX is 1.06 fold enrichment (6-mer frequency, TF over GST control); with ETV1, 1.03 fold enrichment (6-mer frequency, TF over GST control); in the experiment with ETV3L, 1.06 fold enrichment (6-mer frequency, TF over GST control); in the experiment with ETS2, 1 fold enrichment (6-mer frequency, TF over GST control); in the experiment with SPDEF, 1 fold enrichment (6-mer frequency, TF over GST control); with ETV7, 1.01 fold enrichment (6-mer frequency, TF over GST control). In the experiment with ETV3, the binding signal is 1 fold enrichment (6-mer frequency, TF over GST control).

For the origin of these results see PMC7862700, “An all-to-all approach to the identification of sequence-specific readers for epigenetic DNA modifications on cytosine”.
